Out of some 48,000 compounds screened, about 13,000 (27%) showed an effect of 50% or more. This is one part of the list.
System: Wolbachia pipientis
Assay: Anti-Wolbachia Cell-Based Screen
Assay type: functional
Parameters: scale not given: in the data most compounds retested in dose-response had high values
Conditions: 5 µM

Compared with `COc1ccc2cc(CN(C)C(C)c3nc(C(C)(C)C)no3)ccc2c1` (stereo not given), `COc1ccc(OCCN(C)Cc2nc3c(cnn3C)c(=O)[nH]2)cc1` is higher in “Percent Effect” value: -2.359% for the first, 98.39% for the second.

Going from `CN(C)C(=O)CN1CCC2(CC1)COc1ccccc1S(=O)(=O)N(C)C2.O=C(O)C(F)(F)F` to `CN1CC2(CCN(CC3CC3)CC2)COc2ccccc2S1(=O)=O.O=C(O)C(F)(F)F`, the “Percent Effect” value falls from 107.3% to 105.1%.

Going from `CN1CC2(CCN(Cc3ccoc3)CC2)COc2ccccc2S1(=O)=O.O=C(O)C(F)(F)F` to `CN1CCC2(COCCN(Cc3cccc(C#N)c3)C2)C1.O=C(O)C(F)(F)F.O=C(O)C(F)(F)F` (stereo not given), the “Percent Effect” value falls from 1.89% to -6.492%.

Going from `CN(C)C(=O)CN1C[C@H]2CCN(Cc3ccccc3)CC[C@H]2S1(=O)=O.O=C(O)C(F)(F)F` to `Cl.Cl.O=C(CN1CCN(CC(O)C2CC2)CC1)NCc1ccccc1` (stereo not given), the “Percent Effect” value rises from -15.21% to 118.5%.

First: COc1cccn(CC(=O)N(C)CCC2CCOCC2)c1=O
Second: COc1cccc(C2CCCN2C(=O)c2cc3c([nH]c2=O)CCC3)c1 (stereo not given)
The “Percent Effect” value of the first is lower: -97.94% for the first, 13.18% for the second.

Compared with `CN1CCN([C@@H]2CCN(C3CCOCC3)[C@H]2Cc2cnn(C)c2)CC1.O=C(O)C(F)(F)F.O=C(O)C(F)(F)F.O=C(O)C(F)(F)F`, `CC(C)NC1CCc2c(ccc(=O)n2CCN2CCOCC2)C1.O=C(O)C(F)(F)F.O=C(O)C(F)(F)F` (stereo not given) is higher in “Percent Effect” value: -4.702% for the first, 1.575% for the second.

Compared with `Cc1nccn1-c1cc(CNC(=O)C2CCC(=O)N2)ccn1` (stereo not given), `Cn1cnc(-c2nc(C(=O)NC3CC3)c3ccccn23)c1` is lower in “Percent Effect” value: -0.872% for the first, -8.322% for the second.

Compared with `Cc1cc(N2CCC(N(C)Cc3cccnc3)C2=O)n(C)n1` (stereo not given), `Cc1ccccc1CN(C)Cc1nc2c(cnn2C)c(=O)[nH]1` is higher in “Percent Effect” value: 5.804% for the first, 16.78% for the second.

First: CCC(C(=O)NCc1ccncc1)N(c1cccc(C)c1)S(C)(=O)=O (stereo not given)
Second: CC(C)c1nccn1CCCNC(=O)c1ccc(-c2ccncc2)nc1
The “Percent Effect” value of the first is lower: -0.3468% for the first, 3.275% for the second.

Going from `O=c1ccc2c(n1CCN1CCCC1)CCN(c1ncccn1)CC2` to `O=c1ccc2c(n1CC1CC1)CCN(c1ncccn1)CC2`, the “Percent Effect” value falls from 103.5% to 91.07%.

Compared with `CS(=O)(=O)N1CCc2ccc(=O)n(CC3CC3)c2CC1`, `CCS(=O)(=O)N1CCc2ccc(=O)n(CC3CC3)c2CC1` is lower in “Percent Effect” value: -5% for the first, -6.425% for the second.

First: c1cnc(N2CCC(OCCN3CCCCC3)C2)nc1 (stereo not given)
Second: c1cnc(N2C[C@H]3CCN(c4cccnc4)C[C@H]3C2)nc1
The “Percent Effect” value of the first is higher: 7.193% for the first, -4.407% for the second.

First: CS(=O)(=O)N1CCc2ccc(=O)n(CCN3CCCC3)c2CC1.O=C(O)C(F)(F)F
Second: CC(=O)N1CCc2ncn(C)c2C1C(=O)N1CCCC1.O=C(O)C(F)(F)F (stereo not given)
The “Percent Effect” value of the first is higher: 96.15% for the first, -4.032% for the second.

Going from `O=C1OCCN1CCSc1nnnn1C1CCOCC1` to `O=C(O)C(F)(F)F.O=C([C@H]1COC[C@H]2CN(C3CCOCC3)C[C@H]21)N1CCCO1`, the “Percent Effect” value falls from 4.471% to 2.638%.

First: CCc1c(O)nc(SC(C)CC)n(-c2ccccc2)c1=O (stereo not given)
Second: Cc1nc2cc(=O)[nH]n2c(C)c1CNC(=O)C(C)(C)c1ccccc1
The “Percent Effect” value of the first is higher: -9.121% for the first, -10.11% for the second.

Compared with `Cc1ccc(CNC(=O)NC2CCC(O)CC2)c(N2CCCC2)c1` (stereo not given), `Cc1ccc(CNC(=O)CN2CCN(CC(O)C3CC3)CC2)cc1.Cl.Cl` (stereo not given) is lower in “Percent Effect” value: -1.85% for the first, -4.273% for the second.

First: CN(CCCOc1ccccc1)Cc1nc2c(cnn2C)c(=O)[nH]1
Second: CN(CCCOc1ccc(F)cc1)Cc1nc2c(cnn2C)c(=O)[nH]1
The “Percent Effect” value of the first is higher: 105% for the first, -3.245% for the second.

Compared with `Cc1ccsc1CN(C)Cc1nc2c(cnn2C)c(=O)[nH]1`, `Cc1ccc(CN(C)Cc2nc3c(cnn3C)c(=O)[nH]2)c(C)c1` is higher in “Percent Effect” value: 5.162% for the first, 10.63% for the second.

First: CCN(Cc1nc2c(cnn2C)c(=O)[nH]1)c1cccc(F)c1
Second: CN(CCOc1cccc(F)c1)Cc1nc2c(cnn2C)c(=O)[nH]1
The “Percent Effect” value of the first is lower: 1.042% for the first, 123% for the second.

Going from `CN(Cc1nc2c(cnn2C)c(=O)[nH]1)Cc1ccc(F)cc1F` to `COc1ccc(C)cc1CN(C)Cc1nc2c(cnn2C)c(=O)[nH]1`, the “Percent Effect” value falls from -0.6664% to -1.165%.

Going from `Cc1ccc(OCCN(C)Cc2nc3c(cnn3C)c(=O)[nH]2)cc1` to `COc1ccc(-c2ncc(-c3nccn3CCN(C)C)cn2)cc1`, the “Percent Effect” value falls from 122.7% to -4.545%.

Going from `FC(F)(F)COCCN1CCc2cncnc2C1` to `O=C(CCN1CCOC(C(F)(F)F)C1)NCc1ccccc1Cl` (stereo not given), the “Percent Effect” value rises from -42.17% to 4.795%.

Going from `CNC(=O)Cc1ccc(NC(=O)NCC(C)c2ncc(C)s2)cc1` (stereo not given) to `Cc1ccc(CNC(=O)CN2CCN(CC(O)c3ccco3)CC2)cc1.Cl.Cl` (stereo not given), the “Percent Effect” value falls from 5.803% to 0.6703%.

Compared with `CC(C)Nc1ccnc(-c2ccnc3c2ccn3C)n1`, `Cc1nn(C)c2nc(-c3ccccn3)nc(NCCCOC(C)C)c12` is higher in “Percent Effect” value: -57.68% for the first, -17.61% for the second.

First: CC(C)(NC(=O)c1scnc1Cl)c1ccccc1
Second: COC(=O)[C@@H]1Cc2ncn(C)c2CN1S(=O)(=O)Cc1ccccc1
The “Percent Effect” value of the first is lower: -10.08% for the first, -8.847% for the second.

First: COc1cc2c(cc1C(=O)N1CC(c3ccncc3)C1)CCC2
Second: O=C(N1CCC(Oc2ccncc2)C1)C1(c2ccccc2F)CC1 (stereo not given)
The “Percent Effect” value of the first is higher: -5.879% for the first, -11.14% for the second.

Going from `O=C(NCCn1ccnc1)c1cncc(Br)c1` to `O=C(NCCn1ccnc1)c1cccc(Br)c1`, the “Percent Effect” value falls from 15.29% to 8.46%.

Going from `O=C(NCCn1ccnc1)c1cccc(F)c1` to `O=C(NCCn1ccnc1)c1cc(F)cc(Br)c1`, the “Percent Effect” value rises from 6.195% to 6.627%.

First: Cn1nc(-c2ccc(F)cc2)cc1C(=O)NCCn1ccnc1
Second: COc1ccc(-c2cc(C(=O)NCCn3ccnc3)n(C)n2)cc1
The “Percent Effect” value of the first is higher: 186.2% for the first, 156.8% for the second.

Going from `COc1ccc(-c2cc(C(=O)NCCCn3ccnc3C)n(C)n2)cc1` to `Cn1cnc(-c2nc(C(=O)NCCN3CCCC3)c3ccccn23)c1`, the “Percent Effect” value falls from 159.9% to -11.17%.

Going from `Cc1nc(C(F)(F)F)nc(N2CCC(O)(C(=O)O)CC2)c1C` to `CC(C)NC(=O)[C@H]1C[C@@H]2[C@@H](C1)OCCN2Cc1cnn(C)c1.O=C(O)C(F)(F)F`, the “Percent Effect” value falls from -14.39% to -20.9%.

Compared with `O=C(CN1CCCc2c(F)cc(Br)cc21)N1CCN(C(=O)C2CC2)CC1`, `O=C(NCCN1CCCCC1=O)C1CCC(=O)N(C2CCCC2)C1` (stereo not given) is lower in “Percent Effect” value: 3.977% for the first, -13.2% for the second.

First: N#Cc1ccnc(N2CCN(C3CCOC3=O)CC2)c1 (stereo not given)
Second: Cl.Cl.O=C(CN1CCN(CC(O)C2CC2)CC1)NCc1ccccc1Cl (stereo not given)
The “Percent Effect” value of the first is lower: -3.021% for the first, 116.4% for the second.

Going from `O=C(CN1CCS(=O)(=O)CC1)NCc1ccccc1F` to `O=C(N1CCCC(n2cncn2)C1)C1(c2ccccc2F)CCCC1` (stereo not given), the “Percent Effect” value rises from -2.021% to 104.1%.

Compared with `CSCC[C@@H](CO)Nc1nc(-c2ccccn2)nc2c1c(C)nn2C`, `Cc1nc(-c2nc(C(=O)N(C)C)c3ccccn23)cn1C(C)C` is higher in “Percent Effect” value: -12.31% for the first, 84.92% for the second.

Compared with `O=C(O)c1nnn(Cc2cccc(C(F)(F)F)c2)c1-c1cccnc1`, `FC(F)(F)c1cccc(N2CCC(NCc3cccnc3)CC2)c1` is lower in “Percent Effect” value: 14.53% for the first, 10.28% for the second.

First: CNC(=O)Cn1cc(C#N)c(=O)c2cc(Br)ccc21
Second: CNC(=O)CC1COCCN1C(=O)C1(c2ccc(Cl)cc2)CCC1 (stereo not given)
The “Percent Effect” value of the first is lower: -8.636% for the first, -7.784% for the second.

Compared with `CNC(=O)[C@@H]1C[C@@H](N)CN1C1CCN(Cc2ccccn2)CC1`, `CNC(=O)[C@@H]1[C@@H](c2ccccc2)CN2CCN(Cc3ccccn3)C[C@H]12` is higher in “Percent Effect” value: -2.984% for the first, 89.14% for the second.

First: CNC(=O)[C@@H]1[C@H]2CN(Cc3ccccn3)CCN2C[C@H]1c1ccccc1
Second: CSc1ccccc1C(C(=O)O)N1CCN(Cc2ccccn2)CC1 (stereo not given)
The “Percent Effect” value of the first is higher: 121% for the first, 5.13% for the second.

Going from `CS(=O)(=O)NC1CCCN(Cc2ccccn2)C1` (stereo not given) to `O=C(Nc1ccc(Cl)cn1)C1CCCN(Cc2ccccn2)C1` (stereo not given), the “Percent Effect” value rises from -8.857% to 22.45%.

Compared with `CC(C)c1cc(C(=O)N(C)C(C)c2nccs2)no1` (stereo not given), `Cc1nc(-c2nc(C(=O)NC3CC3)c3ccccn23)cn1C(C)C` is higher in “Percent Effect” value: -2.417% for the first, 96.1% for the second.

Going from `O=C(CCc1ccc(O)cc1)N1CCC(Cc2ccc(CO)cc2)C1` (stereo not given) to `Cc1cccn2cc(CC(=O)N3CCCC(n4cncn4)C3)nc12` (stereo not given), the “Percent Effect” value rises from -11.56% to 3.172%.

Going from `CSc1ccccc1C(=O)NCCC(O)c1ccco1` (stereo not given) to `CC(C)n1ccc(-c2cc(C(=O)NC3CC3)c3ccccn23)n1`, the “Percent Effect” value rises from -13% to -8.678%.

First: COCc1nc2cc(NCc3ncc[nH]3)ccc2o1
Second: CSCCC1c2nc[nH]c2CCN1Cc1cc(Cl)ccc1O (stereo not given)
The “Percent Effect” value of the first is higher: 3.493% for the first, -0.8881% for the second.

Going from `Cc1ccccc1C1(C(=O)N2CCCC(n3cncn3)C2)CC1` (stereo not given) to `c1ccc(C2CCCN(c3cncc(-n4cccn4)n3)CC2)cc1` (stereo not given), the “Percent Effect” value falls from 122.4% to 13.07%.

Compared with `c1cncc(N2CCC(c3ccncc3)CC2)c1`, `c1ccc(N2CCC(c3ccncc3)CC2)cc1` is higher in “Percent Effect” value: 81.68% for the first, 167% for the second.

Compared with `c1cc(N2CCC(c3nnc(Cn4ccnc4)n3C3CC3)CC2)ccn1`, `c1cc(C2CCN(c3cncnc3)CC2)ccn1` is higher in “Percent Effect” value: -8.252% for the first, 107.5% for the second.

Compared with `Cc1cnc(N2CCC(c3ccncc3)CC2)nc1-c1ccnn1C`, `COC(=O)c1ccc(N2CCC(c3ccccc3)CC2)nn1` is higher in “Percent Effect” value: -32.29% for the first, -9.28% for the second.

Going from `CC(C)n1cnc(-c2nc(C(=O)NC3CC3)c3ccccn23)c1` to `CC(C)n1cnc(-c2nc(C(=O)N3CCN(C)CC3)c3ccccn23)c1`, the “Percent Effect” value falls from 100.7% to 2.747%.

First: Cc1nc(C(=O)N(C)CC(F)(F)C(F)(F)F)c2ccccn12
Second: Cc1nc(-c2nc(C(=O)N3CCOCC3)c3ccccn23)cn1C(C)C
The “Percent Effect” value of the first is higher: 6.68% for the first, -8.689% for the second.
